Several values for one entry are separate records, joined by “and”; a condition that tells them apart may be missing. Equal values may be shown once. Out of some 340,000 compounds screened, about 6,900 (2%) were called active. Rule as the data show it: active = inhibition above about 30%; inactive = below that, where a call was filed. Only a selection was taken, and actives are over-represented in it overall. Some compounds were tested as several samples or in several runs, with calls that do not always agree.

As a reminder, the inhibition is the change of the read-out against control, counted positive when it falls.

The target of the test is D(2) dopamine receptor (Homo sapiens) (UniProt P14416). Nature of the test: HTS Assay for Allosteric Antagonists of the Human D2 Dopamine Receptor: Primary Screen for Antagonists. Also: 0% is about no effect. The note with it: HEK293 TREx D2 cells, calcium flux, dopamine EC80; at 10 µM; stronger effect = higher value. Put shortly: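 Antagonism is scored as inhibition of an EC80 dopamine-evoked calcium signal in a force-coupled, tetracycline-inducible HEK293 T-REx D2 line, with compound present 180 s before agonist.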
D(2) dopamine receptor (Homo sapiens), sequence (P14416 whole entry, looked up): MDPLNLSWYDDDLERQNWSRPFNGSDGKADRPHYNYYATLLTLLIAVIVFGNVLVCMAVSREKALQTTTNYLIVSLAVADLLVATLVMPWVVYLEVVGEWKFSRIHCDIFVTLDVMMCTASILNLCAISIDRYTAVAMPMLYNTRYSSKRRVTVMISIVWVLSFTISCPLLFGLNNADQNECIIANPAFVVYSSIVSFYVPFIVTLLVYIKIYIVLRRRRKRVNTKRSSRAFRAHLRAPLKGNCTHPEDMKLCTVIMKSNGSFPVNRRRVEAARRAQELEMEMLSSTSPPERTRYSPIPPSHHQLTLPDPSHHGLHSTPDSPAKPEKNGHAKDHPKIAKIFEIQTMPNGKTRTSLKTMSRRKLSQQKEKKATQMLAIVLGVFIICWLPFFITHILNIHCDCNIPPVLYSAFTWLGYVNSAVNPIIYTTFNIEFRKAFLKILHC
For orientation: Calcium flux is commonly read through the fluorescence of an indicator in the cells.
As for `CCc1noc(C)c1C(=O)N1CCN(S(=O)(=O)c2cccc(C(F)(F)F)c2)CC1`, the inhibition is -22.3% (inactive).

In the case of `CN(C)CCCN1C(=O)CSC1c1ccc([N+](=O)[O-])cc1` (stereo not drawn), the inhibition was 34% (active).

Consider `Cc1ccc(N(C(=O)CC2NC(=O)NC2=O)C2(C(=O)NC3CCCC3)CCCCC2)cc1` (stereo not drawn), for which the inhibition was -9.9% (inactive).

In the case of `Cc1cc(C)n2nc(C(=O)OCC(=O)N(CCC#N)c3ccc(F)cc3)nc2n1`, the inhibition was -5.33% (inactive).

For `CCOc1ccc(S(=O)(=O)Nc2cccc(C(=O)NCC3(N4CCCCC4)CCCCC3)c2)cc1`, the inhibition was -9.84% (inactive).

On to `CCOc1ccc(C(O)Cn2c(=N)n(CCN3CCCCC3)c3ccccc32)cc1` (stereo not drawn), for which the inhibition was -7.44% (inactive).

For `Cc1ccc(OCC(O)CN2CCN(CC(O)COc3ccc(C)cc3Cl)CC2)c(Cl)c1` (stereo not drawn), the inhibition is 78.4% (active).

With `Cc1c(C)c2ccc(OCC(=O)N3CCC(C(=O)O)CC3)c(C)c2oc1=O`, the inhibition is 2.01% (inactive).

For the compound `Cn1c(-c2ccc(C(F)(F)F)cc2)cc2onc(-c3ccccc3)c2c1=O`, the inhibition was 8.4% (inactive).

Take `O=C(Nc1nnc(CCc2ccccc2)s1)C1CCCO1` (stereo not drawn): the inhibition was -19.8% (inactive).

Regarding `CC(C)CN(CC(C)C)C(=O)CN1c2cccc3cccc(c23)S1(=O)=O`, the inhibition is -10.2% (inactive).

For the compound `CCN(CC(=O)Nc1cc(Cl)ccc1C)C(=O)CSCc1ccccc1`, the inhibition was 6.06% (inactive).

Consider `Cc1ccsc1C(C(=O)NC1CCCCC1)N(C(=O)Cc1cccs1)C1CC1` (stereo not drawn), for which the inhibition was 2.03% (inactive).

Regarding `CCCSc1ncccc1C(=O)O`, the inhibition is -16.5% (inactive).

In the case of `CC(CCn1cccn1)NC(=O)CCc1nnc(CCc2ccccc2)o1` (stereo not drawn), the inhibition is 3.4% (inactive).

As to `CC(C)c1ccc(OCC(O)CN2CCN(c3ccccn3)CC2)cc1` (stereo not drawn), the inhibition was 74.5% (active).

For `CC(=O)Nc1ccc(SC[C@H](Cc2ccccc2)N2CC[C@@H](C)CCC2=O)cc1`, the inhibition was 6.05% (inactive).

Turning to `O=C(Nc1ccccc1)c1nnsc1S(=O)(=O)c1ccc(Cl)cc1`, the inhibition is 35.7% (active).

As for `COc1ccc(Cl)cc1NC(=O)CN(C)CC(=O)Nc1ccc2c(c1)OCO2`, the inhibition is -18.1% (inactive).

As to `CC(C)CN(C(=O)CSc1ncnc2sccc12)C1CCS(=O)(=O)C1` (stereo not drawn), the inhibition was 6.11% (inactive).

Turning to `CCC(C)[C@H]1COCCS(=O)(=O)N1Cc1ccc(C)cc1` (stereo partly drawn), the inhibition is 36.6% (active).

Consider `COCCCNC(=O)C1CC(=O)N(c2ccc(C)cc2)C1` (stereo not drawn), for which the inhibition is -5.47% (inactive).

With `COc1ccccc1C(CNC(=O)c1cccc(S(=O)(=O)Nc2ccc(F)cc2)c1)N(C)C` (stereo not drawn), the inhibition is -19.6% (inactive).

On to `CC1CCCCN1C(=O)CCS(=O)(=O)Cc1ccccc1` (stereo not drawn), for which the inhibition was 3.72% (inactive).

Take `COc1ccccc1S(=O)(=O)NCc1ccc(C(=O)N(C)Cc2ccc(F)cc2)cc1`: the inhibition is -9.99% (inactive).

Regarding `CCOC(=O)C1CCN(C(=O)c2ccccc2N(C)S(=O)(=O)c2ccccc2)CC1`, the inhibition was -8.5% (inactive).

Take `CC(NCC(=O)Nc1ccccc1C(=O)NC1CC1)c1ccccc1Cl` (stereo not drawn): the inhibition is 26.6% (inactive).

Regarding `CN(C)CCn1c2c(c(SCC(=O)NCc3ccccc3)nc1=O)CCC2`, the inhibition is -8.18% (inactive).

Turning to `Cn1c(C(=O)NCCCN2CCN(c3cccc(Cl)c3)CC2)cc2c(=O)n(C)c3ccccc3c21`, the inhibition is 95.2% (active).

For the compound `CCC(C(=O)OCC(=O)Nc1c(Cl)cc(Cl)cc1Cl)c1ccccc1` (stereo not drawn), the inhibition is -3.7% (inactive).

For `O=C(CC1(O)C(=O)N(CN2CCOCC2)c2ccccc21)c1ccccc1` (stereo not drawn), the inhibition is 30.3% (active).

In the case of `CNCC(O)CN1CCN(c2ccccc2OC)CC1` (stereo not drawn), the inhibition is -12.4% (inactive).

As to `Cc1ccc(OCCCCN2CCCCC2)c(Br)c1`, the inhibition was 73.5% (active).

Regarding `CSCCC(NC(=O)COc1ccccc1)C(=O)N(C)CC(=O)Nc1ccc(C)cc1` (stereo not drawn), the inhibition is -24.9% (inactive).

On to `S=C(NN=C1CCN(Cc2ccccc2)CC1)NC1CCCCC1`, for which the inhibition is 5.59% (inactive).

For `Cc1noc(C)c1COc1ccc(C(=O)NCCOc2ccccc2)cc1`, the inhibition was -11% (inactive).

For the compound `Cc1n[nH]c(=O)c2c(NC(=O)CSc3cc(Cl)ccc3Cl)oc(C)c12`, the inhibition was 10% (inactive).

Turning to `COC(=O)c1sc(NC(=O)COC(=O)C2CCC2)c(C(=O)OC)c1C`, the inhibition is 3.68% (inactive).

On to `Cc1c(CN2CC[C@@H](N3CCN(c4ccccn4)CC3)[C@H](O)C2)[nH]c2ccc(F)cc12`, for which the inhibition was 51.4% (active).

As for `CCOC(=O)c1sc2nc(CSc3ccccc3)[nH]c(=O)c2c1C`, the inhibition was 20.4% (inactive).

On to `O=C(c1ccc(F)cc1)C1CCN(Cc2cn[nH]c2-c2ccccc2)CC1`, for which the inhibition is 56% (active).

For the compound `C=CCN1C(=O)C(O)(CC(=O)c2ccc(Cl)cc2)c2ccccc21` (stereo not drawn), the inhibition was 0.63% (inactive).

Take `COc1cc(OC)cc(C(=O)NCC(=O)N2CCCCCCC2)c1`: the inhibition was 33.6% (active).

Take `Cc1ccc(NC(=O)OCCNC(=O)c2ccncc2)cc1`: the inhibition was -36.9% (inactive).

As to `O=C(CO/N=C/c1ccc(OC(F)F)cc1)NCc1ccc(F)cc1`, the inhibition is 4.16% (inactive).

With `Cc1c(NC(=S)Nc2ccccc2)c(=O)n(-c2ccccc2)n1C`, the inhibition was -10.1% (inactive).

On to `C=C1CCC(N(O)c2cc(C)on2)C(=C)CCC2C1CC2(C)C` (stereo not drawn), for which the inhibition was -0.609% (inactive).

Take `COc1ccc(CNC(=O)C(NS(=O)(=O)c2cccc3nsnc23)C(C)C)cc1` (stereo not drawn): the inhibition is 7.26% (inactive).

Regarding `CC(C)(CNC(=O)CNC(=O)C1CCCCC1)N1CCOCC1`, the inhibition was -45.4% (inactive).

With `Cc1ccc(CN2CCN(/N=C/c3cccnc3)CC2)c(C)c1`, the inhibition is -10.4% (inactive).

As for `CC(=O)c1ccccc1NC(=O)C1CC(=O)N(c2ccc3c(c2)OCCO3)C1` (stereo not drawn), the inhibition was -6.21% (inactive).

On to `Cc1cc(Br)ccc1NC(=O)CN(C)C(=O)CN1C(=O)NC2(CCCC2)C1=O`, for which the inhibition was 7.4% (inactive).

As for `Cc1ccc(C)c(NC(=O)C(c2ccccc2)N2CCN(CC(=O)NC3CC3)CC2)c1` (stereo not drawn), the inhibition is 5.16% (inactive).

As for `CC(C)c1ccc2c(c1)c(SC(C)(C)C)c(CC(C)(C)C(=O)O)n2Cc1ccc(Cl)cc1`, the inhibition was 6.19% (inactive) and 47.1% (active).

As for `C/C(=N/NC(=O)CC(=O)N/N=C(\C)c1ccc([N+](=O)[O-])cc1)c1ccc([N+](=O)[O-])cc1`, the inhibition is -6.92% (inactive).

Consider `COc1ccccc1-c1oc2ccccc2c1C#CCCCCO`, for which the inhibition is 13.9% (inactive).

With `CC(C)(C)OC(=O)N1CCC(NC(=O)c2[nH]cnc2C(=O)N[C@@H](Cc2ccccc2)C(=O)OCc2ccccc2)CC1`, the inhibition was 20.4% (inactive).

`Cc1cc(OCCCN2CCN(Cc3ccccc3)CC2)ccc1[N+](=O)[O-]`: the inhibition was -14.3% (inactive).

As for `COc1cccc(C(=O)NCCS(=O)(=O)NCC2CCCO2)c1` (stereo not drawn), the inhibition was 8.23% (inactive).

For the compound `Cc1csc(SCC(=O)N(c2ccccc2)C(C)C)n1`, the inhibition is -0.577% (inactive).

As for `CCCc1nc2ccccc2c(C(=O)OCC(=O)c2ccc3c(c2)NC(=O)CO3)c1CC`, the inhibition is -8.13% (inactive).

Turning to `COc1ccc(C(=O)OCC(=O)c2cc(C)n(CC3CCCO3)c2C)cc1[N+](=O)[O-]` (stereo not drawn), the inhibition was -5.34% (inactive).

Turning to `O=C(C1CCC1)N1CCN(S(=O)(=O)c2ccc([N+](=O)[O-])cc2)CC1`, the inhibition is -8.41% (inactive).

On to `CCC(=O)c1ccc(OCC(=O)Nc2ccc(N3CCCCC3)cc2)cc1`, for which the inhibition is 19% (inactive).

Take `CN(CC(=O)Nc1ccc(F)c(F)c1F)C(=O)Cn1cnc2c1c(=O)n(C)c(=O)n2C`: the inhibition was 2.66% (inactive).

For `Cc1ccn2cc(C(=O)NC3CCN(Cc4ccccc4)CC3)nc2c1`, the inhibition is 15.3% (inactive).

For `Cc1ccnc(NS(=O)(=O)c2ccc(NC(=O)c3ccc(S(=O)(=O)N4CCOCC4)cc3)cc2)n1`, the inhibition is -5.53% (inactive).

With `Cc1ccccc1OCCC(=O)OCC(=O)NCCc1ccc(S(N)(=O)=O)cc1`, the inhibition was -20% (inactive).

Take `CN1CCN(c2ccc(NC(=O)c3cc(Cl)c4c(c3)OCCO4)cc2)CC1`: the inhibition is -8.36% (inactive).

Consider `Cc1ccc(NC(=O)CN(C)C(=O)c2cccc(S(=O)(=O)N3CCCC3)c2)cc1`, for which the inhibition is -2.36% (inactive).

In the case of `O=C(CCc1c[nH]c2ccccc12)NCCOc1ccccc1`, the inhibition is 12.3% (inactive).

Take `CN(CC(=O)Nc1c(Cl)cccc1Cl)C(=O)CC1OC(=O)c2ccccc21` (stereo not drawn): the inhibition is 4.45% (inactive).

Consider `OC(COc1cccc2ccccc12)CN1CCN(c2ccccn2)CC1` (stereo not drawn), for which the inhibition was 75.1% (active).

For the compound `COc1cccc(NC(=O)CN(C)C(=O)/C=C/c2cn(-c3ccccc3)nc2-c2cccs2)c1`, the inhibition was 12.4% (inactive).

Regarding `c1ccc(-c2cc3c(NCC4COc5ccccc5O4)ncnc3s2)cc1` (stereo not drawn), the inhibition is 31.8% (active).

Consider `CCOc1ccc(CCNC(=O)CN2C(=O)NC3(CCc4ccccc43)C2=O)cc1OCC` (stereo not drawn), for which the inhibition is 1.52% (inactive).

For the compound `O=C(Nc1ccc2cn[nH]c2c1)c1ccc(S(=O)(=O)N2CCOCC2)cc1`, the inhibition was 30.5% (active).

As for `Cc1cc(C(=O)N/N=C/c2ccccc2[N+](=O)[O-])c(C)o1`, the inhibition is 2.69% (inactive).

Regarding `O=C(Nc1ccc(-n2cccn2)cc1)C1CCN(Cc2ccsc2)CC1`, the inhibition was 0.479% (inactive).

In the case of `O=C(Cc1ccccc1)NCc1ccc(F)cc1`, the inhibition was 7.68% (inactive).

For the compound `Cc1cccc(N2CCN(C(=O)c3cccc(N4C(=O)C5C6C=CC(C6)C5C4=O)c3)CC2)c1C` (stereo not drawn), the inhibition is -3.04% (inactive).

For `O=C(NCCc1ccc(F)cc1)c1ccc2nccnc2c1`, the inhibition is -19% (inactive).

On to `Cc1nnsc1C(=O)N/N=C/c1ccccc1Cl`, for which the inhibition was -8.27% (inactive).

With `N#Cc1ccc(CSc2ncccn2)cc1`, the inhibition was -5.83% (inactive).

For the compound `COc1ccc2oc(C(=O)OCC(=O)N(CC(C)C)c3c(N)n(Cc4ccccc4)c(=O)[nH]c3=O)c(C)c2c1`, the inhibition is -27.2% (inactive).

With `COc1cccc(CC2(CO)CCCN(Cc3nc(-c4cccs4)oc3C)C2)c1` (stereo not drawn), the inhibition is -28.2% (inactive).

For `O=C(O)c1cccnc1Sc1ncnc2sc3c(c12)CCC3`, the inhibition was 34.2% (active).

For `CN(C)C(=O)c1ccc(NC(=O)COC(=O)c2cc3c(s2)CCCCC3)cc1`, the inhibition is -7.26% (inactive).

Consider `Cc1ccc(NC(=O)CC2S/C(=N/N=C3\CCCc4ccccc43)NC2=O)cc1` (stereo not drawn), for which the inhibition is -3.76% (inactive).

For the compound `O=C(COC(=O)c1cc(=O)[nH]c2ccccc12)NCc1cccc(Cl)c1`, the inhibition was -19.7% (inactive).

For `O=C(NCCS(=O)(=O)N1CCN(c2ccccc2)CC1)c1ccco1`, the inhibition is 9.95% (inactive).

As to `CCc1nn(CC(=O)N2CCN(CC)CC2)c(=O)c2cccn12`, the inhibition was 1.45% (inactive).

`COc1ccc(F)c(-c2nc(CN3CCC(c4ccccc4)CC3)c(C)o2)c1`: the inhibition is 93.5% (active).
